Records with an inconclusive call do not appear. Active and inactive are the calls of the source. The call rests on the fitted dose curve; in most records, active means well fitted cell-killing curve with a large enough effect; inconclusive means small, poorly fitted or top-dose-only effect, or effect the other way; inactive means flat fitted curve, though single readings scatter.

This test in a line: MultiTox-Fluor Cytotoxicity Assay - LYMP1-002 - Live Cells (AID 955). The conditions noted are these: LYMP1-002 lymphoblastoid live-cell protease fluorescence viability; series mostly up to 46.1 µM. The source says: NIH Chemical Genomics Center [NCGC]
NIH Molecular Libraries Screening Centers Network [MLSCN]
National Institutes of Environmental Health Sciences [NIEHS]
National Toxicology Program [NTP]
We have developed a 1536-well cell-based assay for quantitative high throughput screening (qHTS) against a number of cell lines to determine in vitro cytotoxicity of small molecules. This particular assay uses a human lymphoblastoid cell line (LYMP1-002) purchased from Coriell Institute.
NCGC Assay Protocol Summary:
The MultiTox-Fluor Cytotoxicity Assay (Promega) is a homogeneous method to simultaneously measure the relative number of live and dead cells in culture by detecting changes in cell membrane integrity. There are two fluorogenic peptide substrates in the assay reagent. Viable cells are determined when the cell-permeant substrate (GF-AFC) enters the cell and is cleaved by protease from live cells resulting in liberated fluorophore. This live-cell protease activity restricted to viable cells is proportional to cell number. The dead cells are determined by using fluorogenic cell-impermeant peptide substrate (bis-AAF-R110) which cleaved by dead cell proteases leaking from damaged cell membrane.
Using the MultiTox-Fluor Cytotoxicity Assay, the relative number of live cells was measured in the lymphoblastoid cell line with complete culture medium following compound treatment for 16 hours. The assay was performed in opaque black Kalypsys 1536-well plates. In the screen, tetraoctylammonium bromide was used as positive control. Library compounds were measured for their ability to cause acute toxicity in the cell line, as reflected by a decrease in live cell protease activity, in a concentration-dependent manner. […] AC50 values were determined from concentration-response data modeled with the standard Hill equation.
qHTS protocol for MultiTox-Fluor Cytotoxicity assay
[Step] [Parameter] [Value] [Description]
1. Reagent; 5 uL; 2500 lymphoblastoid cells/well
2. Time; 5 hr; 37 C incubation
4. Controls; 23 nL; Tetraoctylammonium bromide 6.4pM to 92 uM
5. Time; 16 hr; 37 C incubation
6. Reagent; 5 uL; MuliTox-Fluor Assay reagent
7. Time; 60 min; Room Temperature
8. Detection; live-cell fluorescence (Ex/Em=405/510); EnVision plate reader
Keywords: cell viability, cytotoxicity, lymphoblastoid cell line, fluorescence, NTPHTS, NTPHTS_NCGC, NIEHS, EPA, DSSTox, MLSMR, MLSCN, NIH Roadmap, qHTS, NCGC
Consider `ClC(Cl)(Cl)C(Cl)(Cl)Cl`, for which the call was inactive.
On to `Nc1cccc2ccccc12`, for which the compound was classed as inactive.
Next, `CCCCCOC(=O)c1ccccc1C(=O)OCCCCC`: “inactive”; `C=CC(=O)OCCN(C)C`: “inactive”; `CN=C=O`: “inactive”.
For the compound `O=c1ccc(=O)[nH][nH]1`, the call was inactive.
As to `CC(C)OC(=O)Cc1ccccc1`, the call was inactive.
Turning to `CCCCNC(=O)n1c(NC(=O)OC)nc2ccccc21`, the outcome was inactive.
Next, `NNC(N)=S`: “inactive”.
With `C=CC#N`, the compound was classed as inactive.
In the case of `Nc1ccccc1-c1ccccc1`, the call was inactive.
The same measure for `O=C(O)CCl`: “inactive”.
Regarding `CCOS(C)(=O)=O`, the outcome was inactive.
Next, `COC(=O)Nc1cccc(OC(=O)Nc2cccc(C)c2)c1`: “inactive”; `CCOP(=S)(OCC)SCCSCC`: “inactive”; `O=[N+]([O-])c1c(Cl)c(Cl)c(Cl)c(Cl)c1Cl`: “inactive”.
The same measure for `CC(C)(C)c1ccccc1O`: “inactive”; for `Oc1cc(Cl)c(Cl)c(Cl)c1Cl`: “inactive”; for `c1ccc2c(c1)CCNC2`: “inactive”.
`CC(C)CON=O`: the result was inactive.
Regarding `O=C(O)c1cc(Cl)ccc1Cl`, the compound was called inactive.
Next, `O=[N+]([O-])c1cc(Cl)c(Cl)cc1Cl`: “inactive”; `CC(C)(C)C(O)(CCc1ccc(Cl)cc1)Cn1cncn1` (stereo not given): “inactive”.
The same measure for `O=Cc1ccc(Cl)cc1Cl`: “inactive”; for `Cc1cc(-c2ccc(N)c(C)c2)ccc1N`: “inactive”; for `CC(C)(COCC1CO1)COCC1CO1` (stereo not given): “inactive”.
Next, `CCC[N+](=O)[O-]`: “inactive”.
`c1ccc(C2CO2)cc1` (stereo not given): the compound was classed as inactive.
For `CC(Cl)(Cl)Cl`, the compound was called inactive.
With `Oc1cc(Cl)c(Cl)c(Cl)c1`, the call was inactive.
Turning to `[O-][Cl+2]([O-])O`, the call was inactive.
Next, `ClP(Cl)(Cl)(Cl)Cl`: “inactive”; `BrC(Br)Br`: “inactive”.
In the case of `C=CCO`, the outcome was inactive.
Next, `C=CCOCC1CO1` (stereo not given): “inactive”; `S=C1NCCN1`: “inactive”; `Clc1cccc(Cl)c1Cl`: “inactive”.
Consider `Oc1c(Cl)c(Cl)cc(Cl)c1Cl`, for which the compound was called inactive.
The same measure for `CCCCCCCCCCCCCl`: “inactive”.
Turning to `Nc1cc(Cl)cc(C(=O)O)c1Cl`, the compound was classed as inactive.
